Inconclusive results are not listed. Calls of active or inactive are those of the source. Unless noted, the call rests on the fitted dose curve; in most records, active means well fitted curve in the direction sought with a large enough effect in the repeat runs; inconclusive means weak or mixed curves; inactive means no such curve, though single readings can be large; an effect the other way counts as inactive or inconclusive.
Tests used:
[1] = qHTS assay for small molecule agonists of the p53 signaling pathway (AID 651631; calls by dose curve; further: nearly all actives have a fitted effect of over 15% in size)
Summary of the method: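 Fluorescence intensity from cleaved LiveBLAzer B/G substrate (2 h, room temperature) served as the signal. Beforehand, HCT-116 reporter cells bearing p53 response elements were treated 16 h at 37 °C with DMSO-dissolved compounds.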

[2] = qHTS assay for small molecule agonists of the p53 signaling pathway - cell viability (AID 651633; calls by dose curve;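 further: p53RE-bla HCT reporter cells with a stable beta-lactamase p53 reporter; nearly all actives have a fitted effect of over 30% in size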)
Summary of the method: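 p53RE-bla cells, seeded at 4,000 per well and rested 5 h at 37 C/5% CO2, received compounds in DMSO for 16 h at 37 C. CellTiter-Glo was then added, and luminescence was read after 30 min at room temperature to gauge cytotoxicity.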

[3] = qHTS assay for small molecule disruptors of the mitochondrial membrane potential - cell viability (AID 720634; calls by dose curve;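 further: human HepG2 liver cancer cells; nearly all actives have a fitted effect of over 20% in size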)
Summary of the method: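 HepG2, 1 hr compound, 37 C. ATP luminescence via CellTiter-Glo, 30 min RT, same well as m-MPI.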

[4] = qHTS assay to test for compound auto fluorescence at 590 nm (red) in HepG2 cells (AID 720674)
Summary of the method: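 Rose Bengal sodium served as the red fluorophore standard. HepG2 monolayers (overnight attachment, MEM with 10% FBS) were exposed to test compounds for 1 hr at 37 C and read at Ex 540/Em 590 nm.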

[5] = qHTS assay to test for compound auto fluorescence at 535 nm (green) in HepG2 cells (AID 720675)
[6] = qHTS assay to test for compound auto fluorescence at 460 nm (blue) in HEK293 cells (AID 720678)
Summary of the method: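 HEK293 cells (2,000/well, medium with 10% dialyzed FBS) attached 4-5 hr, then exposed to compound overnight at 37C, 5% CO2. Blue fluorescence read at 405/460 nm, with triamterene as reference fluorophore.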

[7] = qHTS assay to test for compound auto fluorescence at 590 nm (red) in HEK293 cells (AID 720679)
Summary of the method: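 HEK293 cells (2,000/well, 10% dialyzed FBS) attached 4-5 hr, then dosed with compound or DMSO and incubated overnight at 37C, 5% CO2. Red fluorescence read at 540/590 nm, Rose Bengal sodium as reference fluorophore.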

[8] = qHTS assay to test for compound auto fluorescence at 535 nm (green) in HEK293 cells (AID 720680)
[9] = qHTS assay to test for compound auto fluorescence at 460 nm (blue) in HEK293 cell free culture (AID 720681)
Summary of the method: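 Test compounds were pinned into cell-free culture medium (DMEM with 10% FBS) and fluorescence was read directly at Ex/Em 405/460 nm. Signals were expressed as fluorescence equivalents of triamterene, with DMSO vehicle as control.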

[10] = qHTS assay to test for compound auto fluorescence at 535 nm (green) in HEK293 cell free culture (AID 720682)
Summary of the method: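 Intrinsic compound fluorescence is measured in culture medium containing 10% FBS, with excitation at 485 nm and detection at 535 nm, referenced to fluorescein.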

[11] = qHTS assay to test for compound auto fluorescence at 590 nm (red) in HEK293 cell free culture (AID 720683)
Summary of the method: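 Tox21 10K library compounds were pinned into cell-free DMEM with 10% FBS and fluorescence was read at excitation 540 nm. Activity is expressed as Rose Bengal sodium equivalency.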

[12] = qHTS assay to test for compound auto fluorescence at 590 nm (red) in HepG2 cell free culture (AID 720684)
Summary of the method: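 Red fluorescence (540 nm excitation, 590 nm emission) was measured after compound transfer into cell-free MEM supplemented with 10% FBS. Values are equivalencies against Rose Bengal sodium.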

[13] = qHTS assay to test for compound auto fluorescence at 535 nm (green) in HepG2 cell free culture (AID 720686)
[14] = qHTS assay to test for compound auto fluorescence at 460 nm (blue) in HepG2 cells (AID 720687)
Summary of the method: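 Cells (2,000/well in MEM with 10% FBS) attached overnight at 37 C, then were exposed to compound or DMSO for 1 hr at 37 C, 5% CO2. Fluorescence read at Ex/Em 405/460 nm, expressed as triamterene-equivalent signal.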

[15] = target: Glucocorticoid receptor (Homo sapiens) (UniProt P04150); test: qHTS assay to identify small molecule agonists of the glucocorticoid receptor (GR) signaling pathway (AID 720691; active means well fitted activation curve with a large enough effect in the signal ratio in the repeat runs, not every such curve was filed as active; the % refers to the signal ratio); settings: GR-bla HeLa, beta-lactamase reporter ratio, 18 h; activation: at 62.4 µM (top of the series)
Summary of the method: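 qHTS in GR-bla HeLa cells: 4 h settling at 37 C/5% CO2, 18 h compound incubation at 37 C, 2 h LiveBLAzer B/G FRET substrate at room temperature, fluorescence intensity measured.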

[16] = target: Glucocorticoid receptor (Homo sapiens) (UniProt P04150); test: qHTS assay to identify small molecule antagonists of the glucocorticoid receptor (GR) signaling pathway (AID 720692; active means well fitted inhibition curve with a large enough effect in the signal ratio in the repeat runs, not every such curve was filed as active; the % refers to the signal ratio)
Summary of the method: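 Inhibition of glucocorticoid signalling is measured in HeLa cells with a GRE-controlled beta-lactamase reporter; cells are co-treated with compound and 5 nM dexamethasone (final) for 18 h before FRET substrate readout.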

[17] = qHTS assay for small molecules that induce genotoxicity in human embryonic kidney cells expressing luciferase-tagged ATAD5 (AID 651632); further: nearly all actives have a fitted effect of over 15% in size
Summary of the method: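 Luminescent reporter readout, HEK293T ATAD5-luc line: 16 hr drug exposure (37C, 5% CO2) followed by Amplite, 30 min RT.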

[18] = qHTS assay for small molecules that induce genotoxicity in human embryonic kidney cells expressing luciferase-tagged ATAD5 - cell viability (AID 651634; calls by dose curve; further: nearly all actives have a fitted effect of over 25% in size)
Summary of the method: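 Viability read: CellTiter-Fluor fluorescence, 30 min at 37C. Cells: HEK293T, luciferase-tagged ATAD5. Exposure: 15.5 hr, 37C, 5% CO2, compound or DMSO vehicle.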

[19] = qHTS assay for small molecule disruptors of the mitochondrial membrane potential (AID 720635)
Summary of the method: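 HepG2 cells (2,000/well) attached overnight at 37C, then took compound for 1 hr at 37C, 5% CO2. Mito-MPS dye was added for 30 min; fluorescence was read at 490/535 nm (monomers) and 540/590 nm (aggregates).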

[20] = qHTS assay to test for compound auto fluorescence at 460 nm (blue) in HepG2 cell free culture (AID 720685)
Summary of the method: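 Compound (23 nL) or DMSO pinned into cell-free MEM with 10% FBS; blue fluorescence read at 405/460 nm excitation/emission, expressed as auto-fluorescence equivalency to triamterene.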

Measured: Potency

Sequence of Glucocorticoid receptor (Homo sapiens) (P04150 whole entry, looked up): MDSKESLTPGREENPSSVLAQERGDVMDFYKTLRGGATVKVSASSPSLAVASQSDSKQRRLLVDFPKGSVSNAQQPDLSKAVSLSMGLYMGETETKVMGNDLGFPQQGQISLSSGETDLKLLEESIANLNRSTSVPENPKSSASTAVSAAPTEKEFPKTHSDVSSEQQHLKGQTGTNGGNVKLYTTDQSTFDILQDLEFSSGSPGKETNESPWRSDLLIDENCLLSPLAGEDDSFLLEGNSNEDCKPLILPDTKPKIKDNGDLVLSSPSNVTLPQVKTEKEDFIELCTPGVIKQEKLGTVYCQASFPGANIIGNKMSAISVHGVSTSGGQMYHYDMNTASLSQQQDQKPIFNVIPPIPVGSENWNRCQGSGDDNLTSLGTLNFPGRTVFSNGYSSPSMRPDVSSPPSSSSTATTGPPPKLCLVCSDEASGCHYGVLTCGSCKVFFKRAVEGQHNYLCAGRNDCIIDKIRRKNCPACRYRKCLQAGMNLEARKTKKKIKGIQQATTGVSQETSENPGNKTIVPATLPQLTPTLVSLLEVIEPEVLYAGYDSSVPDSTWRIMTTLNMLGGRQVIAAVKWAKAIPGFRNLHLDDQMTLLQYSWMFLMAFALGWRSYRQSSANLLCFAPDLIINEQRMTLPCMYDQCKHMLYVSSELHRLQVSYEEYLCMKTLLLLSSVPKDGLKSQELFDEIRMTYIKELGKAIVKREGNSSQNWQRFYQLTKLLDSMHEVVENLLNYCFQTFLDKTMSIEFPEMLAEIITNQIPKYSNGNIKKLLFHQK

CCCCC(CC)CO (stereo unspecified)
not listed: [17] | [18] | [19] | [20]
inactive: all other assays above

Nc1ccccc1[N+](=O)[O-]
not listed: [6] | [7] | [16] | [19] | [20]
inactive: all other assays above

c1c[nH]cn1
not listed: [7] | [14] | [16] | [18]
inactive: all other assays above

c1ccc(OCCOc2ccccc2)cc1
not listed: [6] | [7] | [19]
inactive: all other assays above

C#CCN(C)Cc1ccccc1
not listed: [6] | [16] | [18] | [19]
inactive: all other assays above

CCCCCCCCCCCCc1ccccc1
not listed: [6] | [7] | [15] | [16] | [17] | [19] | [20]
inactive: all other assays above

NNc1nncc2ccccc12
not listed: [17] | [18] | [19] | [20]
inactive: all other assays above

OCCOCCN1CCN(C2=Nc3ccccc3Sc3ccccc32)CC1
not listed: [15] | [16] | [17] | [19] | [20]
inactive: all other assays above

CCOC(=O)NNc1nncc2ccccc12
not listed: [16] | [18] | [19]
inactive: all other assays above

Reference: PubChem BioAssay (Tox21)
